Compounds with a hit are over-represented: about 11% of the library has one in this group of screens.
Luciferase inh: blocks purified firefly luciferase enzyme activity | P08659 | purified P. pyralis luciferase, luminescence, biochemical | Potency, µM (highest dose often 115 µM), actives largely listed as inhibitors | 76,000 tested, 2.5% active | AID 1347043; active means well fitted curve in the direction sought with a large enough effect; inconclusive means small, poorly fitted or top-dose-only effect, or another doubt; inactive means no such curve, though single readings can be large; an effect the other way counts as inactive or inconclusive; further: on the % scale 0 is the no-effect control and ±100 the full control effect; nearly all actives have a fitted effect of over 65% in size
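Luminescence read by CCD imager after adding enzyme (10nM final) to wells holding compound, titrated in qHTS. Substrates 10uM each D-luciferin and ATP; buffer 50mM Tris acetate pH 7.5, 10mM Mg acetate, Tween-20, BSA.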
NIH3T3 tox: cytotoxic compounds in NIH 3T3 cells; NIH 3T3 viability, CellTiter-Glo ATP luminescence, 48-72 h; Potency, µM (top dose mostly 96.7 µM), for the others: top-dose activity change, negative = cytotoxicity, usual class: inhibitors; 94,000 tested, 4.3% active; AID 1345082; active means well fitted curve in the direction sought with a large enough effect; inconclusive means small, poorly fitted or top-dose-only effect, or another doubt; inactive means no such curve, though single readings can be large; an effect the other way counts as inactive or inconclusive; further: on the % scale 0 is the no-effect control and ±100 the full control effect; nearly all actives have a fitted effect of over 55% in size
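First NIH 3T3 cells are plated at 400 cells/well; next compound is pinned in; then plates incubate 48 or 72 hr at 37 °C; finally CellTiter-Glo is added and luminescence read after 10 min.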
HEK293 tox: HEK 293 cell cytotoxicity; HEK 293 viability, ATP luminescence (CellTiter-Glo), 48-72 h; 94,000 tested, 6.6% active; Potency, µM (series often up to 115 µM), without a hit: at the top dose activity change, negative = cytotoxicity, hits mostly inhibitors; active means well fitted curve in the direction sought with a large enough effect; inconclusive means small, poorly fitted or top-dose-only effect, or another doubt; inactive means no such curve, though single readings can be large; an effect the other way counts as inactive or inconclusive; further: on the % scale 0 is the no-effect control and ±100 the full control effect; nearly all actives have a fitted effect of over 60% in size
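ATP-coupled CellTiter-Glo luminescence served as viability read-out, recorded 10 min after reagent addition at room temperature. HEK 293 cells, 250 cells/well, had been incubated with pintool-transferred compound for 48 or 72 hr at 37 degree Celsius.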
hNpr1 antagonist: human Npr1 receptor antagonism; P16066; HEK293 hNpr1 GloSensor cGMP, ANP-stimulated luminescence; Potency, µM (highest dose often 46.3 µM), for the others: at the top dose activity change, negative = inhibition, usual class: inhibitors; 76,000 tested, 1.6% active; AID 1347048; further: on the % scale 0 is the no-effect control and ±100 the full control effect; nearly all actives have a fitted effect of over 60% in size
Target sequence (P16066 whole entry, looked up): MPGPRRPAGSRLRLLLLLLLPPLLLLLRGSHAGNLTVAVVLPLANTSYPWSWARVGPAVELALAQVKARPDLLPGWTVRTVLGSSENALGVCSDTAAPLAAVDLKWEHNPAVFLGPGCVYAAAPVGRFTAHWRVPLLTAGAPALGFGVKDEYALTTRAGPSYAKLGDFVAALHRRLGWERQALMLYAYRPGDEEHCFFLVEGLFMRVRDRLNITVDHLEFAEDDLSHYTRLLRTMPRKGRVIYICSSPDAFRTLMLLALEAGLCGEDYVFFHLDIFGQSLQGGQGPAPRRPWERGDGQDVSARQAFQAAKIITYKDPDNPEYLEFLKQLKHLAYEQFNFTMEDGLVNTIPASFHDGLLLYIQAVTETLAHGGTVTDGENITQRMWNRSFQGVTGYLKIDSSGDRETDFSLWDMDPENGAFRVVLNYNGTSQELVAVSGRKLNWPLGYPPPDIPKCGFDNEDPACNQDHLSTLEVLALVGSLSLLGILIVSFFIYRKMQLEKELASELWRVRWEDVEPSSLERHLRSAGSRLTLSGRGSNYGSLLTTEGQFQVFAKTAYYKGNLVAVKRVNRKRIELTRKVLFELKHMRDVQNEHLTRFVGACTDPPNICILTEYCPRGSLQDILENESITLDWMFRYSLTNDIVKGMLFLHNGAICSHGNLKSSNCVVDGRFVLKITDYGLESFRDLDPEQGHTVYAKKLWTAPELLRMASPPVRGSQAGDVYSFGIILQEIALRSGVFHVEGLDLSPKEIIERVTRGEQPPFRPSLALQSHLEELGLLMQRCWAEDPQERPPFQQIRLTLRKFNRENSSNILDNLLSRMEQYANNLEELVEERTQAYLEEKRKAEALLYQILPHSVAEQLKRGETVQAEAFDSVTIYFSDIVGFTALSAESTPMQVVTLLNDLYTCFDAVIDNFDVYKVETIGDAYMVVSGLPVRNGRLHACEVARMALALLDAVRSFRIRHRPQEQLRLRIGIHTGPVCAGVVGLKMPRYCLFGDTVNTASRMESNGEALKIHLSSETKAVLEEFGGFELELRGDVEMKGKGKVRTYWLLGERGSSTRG
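Compound pre-incubated 30 min at room temperature on GloSensor-loaded HEK293 cells stably carrying hNpr1 and the pGS-40F cGMP biosensor. Stimulation uses hNppA at 0.1 nM final; luminescence is taken at baseline and 20 min post-agonist.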
NPR1 antag cnf: confirmation of human Npr1 natriuretic peptide receptor antagonists | HEK293 hNpr1 cGMP GloSensor luminescence, ANP-stimulated | AID 1347044 | Potency, µM (titrated, usually from 57.6 µM), for inactives: at the highest dose activity change, negative = inhibition, usual class: inhibitors | 1,400 tested, 76% active | shares compounds with hNpr1 antagonist; further: nearly all actives have a fitted effect of over 70% in size
NPR2 antag: antagonizes human Npr2, subtype selectivity check; shares compounds with hNpr1 antagonist; HEK293 hNpr2 GloSensor cGMP luminescence, CNP-stimulated; Potency, µM (doses to about 57.6 µM), for the others: at the top dose activity change, negative = inhibition, usual class: inhibitors; 1,400 tested, 67% active; AID 1347046; further: nearly all actives have a fitted effect of over 70% in size
FLuc inh counter: FLuc enzyme inhibition, Npr1 counter-screen; Potency, µM (titrated, usually from 57.6 µM), for the others: at the highest dose activity change, negative = inhibition, hits mostly inhibitors; shares compounds with hNpr1 antagonist; AID 1347047; purified FLuc enzyme, luminescence, Km substrate; 1,400 tested, 0.7% active; active means well fitted curve in the direction sought with a large enough effect; inconclusive means small, poorly fitted or top-dose-only effect, or another doubt; inactive means no such curve, though single readings can be large; an effect the other way counts as inactive or inconclusive; further: series mostly up to about 58 µM; 0% is about no effect
GloSensor cGMP: reduces cGMP signal in GloSensor control cells; Potency, µM (series often up to 57.6 µM), for inactives: top-dose activity change, negative = inhibition, most hits filed as inhibitors; HEK293 GloSensor cGMP, SNP-stimulated, luminescence; shares compounds with hNpr1 antagonist; 1,400 tested, 69% active; AID 1347051; further: on the % scale 0 is the no-effect control and ±100 the full control effect; nearly all actives have a fitted effect of over 70% in size
Numbers without * were called inactive; [ ] = another dose, or the depositor's remark. Unless noted, the call rests on the fitted dose curve. Potency means the concentration at half of the fitted maximal effect.

Screening Cc1ccc(C2Cn3nnc(C(=O)N4CCN(C(=O)c5cccc(C)c5)CC4)c3CO2)cc1 (stereo not given) returned Luciferase inh inactive, NIH3T3 tox inconclusive, HEK293 tox 45µM*, hNpr1 antagonist 11µM*, NPR1 antag cnf 22µM*, NPR2 antag 22µM*, FLuc inh counter -1% and GloSensor cGMP 19µM*.
`O=C(NCCNC(=O)c1ccccc1F)c1ccc(-c2cncnc2)cc1` gave NIH3T3 tox -19% and HEK293 tox -23%.
COCCCn1c(=O)c(C(=O)N2CCN(C(=O)c3cccc(OC)c3)CC2)nc2cccnc21 was read as NIH3T3 tox -11% and HEK293 tox inactive.
For O=C(c1ccccc1F)N1CCC2(C1)C(=O)Nc1ccccc12 (stereo not given) the results were NIH3T3 tox inactive and HEK293 tox 5%.
`Cc1ccccc1-c1cnc2[nH]cc(CC(=O)NCc3ccco3)c2c1` gave Luciferase inh inactive, NIH3T3 tox inconclusive, HEK293 tox 71µM*, hNpr1 antagonist 32µM*, NPR1 antag cnf 35µM*, NPR2 antag 31µM*, FLuc inh counter 1%[86.2 µM] and GloSensor cGMP 25µM*.
For CCN(Cc1noc(C2CCC2)n1)C(=O)C(C)Oc1ccc2ccccc2c1 (stereo not given) the results were Luciferase inh inactive, NIH3T3 tox -27%, HEK293 tox 35µM*, hNpr1 antagonist 11µM*, NPR1 antag cnf 19µM*, NPR2 antag 22µM*, FLuc inh counter -1% and GloSensor cGMP 14µM*.
`O=C(Nc1ccc(F)cc1)C1CCN(c2cc(C(F)(F)F)ncn2)CC1` gave Luciferase inh inactive, NIH3T3 tox -33%, HEK293 tox -30%, hNpr1 antagonist inconclusive, NPR1 antag cnf 22µM*, NPR2 antag inconclusive, FLuc inh counter 0% and GloSensor cGMP 24µM*.
Screening Cc1ccc2nc3n(c2c1)[C@@H](CNCc1ccc2c(c1)OCO2)COC3 returned Luciferase inh inactive, NIH3T3 tox inconclusive, HEK293 tox inconclusive, hNpr1 antagonist 25µM*, NPR1 antag cnf 35µM*, NPR2 antag 35µM*, FLuc inh counter 0%[86.2 µM] and GloSensor cGMP 31µM*.
For CCOc1ccccc1C(=O)N1CCc2[nH]nc(-c3ccc(F)c(F)c3)c2C1 the results were Luciferase inh inactive, NIH3T3 tox inconclusive, HEK293 tox inconclusive, hNpr1 antagonist inconclusive, NPR1 antag cnf inconclusive, NPR2 antag inconclusive, FLuc inh counter 2% and GloSensor cGMP inconclusive.
O=C1NCCCCCCN(Cc2cccc(F)c2)[C@H]2C[C@H](C(=O)N3CCc4ccccc4C3)C[C@@H]12 was read as Luciferase inh inactive, NIH3T3 tox 40µM*, HEK293 tox 25µM*, hNpr1 antagonist 16µM*, NPR1 antag cnf inconclusive, NPR2 antag inconclusive, FLuc inh counter 0% and GloSensor cGMP -13%.
O=C(NCc1ccccc1Cl)c1csc(N2CCN(c3ccc(F)cc3)CC2)n1 was read as Luciferase inh inactive, NIH3T3 tox inconclusive, HEK293 tox inconclusive, hNpr1 antagonist 11µM*, NPR1 antag cnf 22µM*, NPR2 antag 22µM*, FLuc inh counter -7% and GloSensor cGMP 19µM*.

Screening data as filed in PubChem.
